# Hit rate of the full screen: of about 200,000 compounds, about 18,000 (9%) were called active. The entries come from a sample that favours actives as a whole. A number with no mark means an inactive call. Rule as the data show it: active = inhibition above about 50%; inactive = the rest.
# Test: Leishmania major promastigote growth inhibition, primary screen (AID 1063);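 also: promastigotes grown with compound for 44 hours at 28 °C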
# Settings: Leishmania major promastigotes, resazurin fluorescence viability; at 10 µM; hits give high values
row,SMILES,inhibition
1,O=C(/C=C/c1ccc(F)cc1)NCCNC(=O)/C=C/c1ccc(F)cc1,-1.31%
2,Cc1ccc2cc(CN(c3ccc(C)c(C)c3)S(C)(=O)=O)c(=O)[nH]c2c1,9.29%
3,CN(C)c1ccc(/C=N/Nc2cc(N3CCOCC3)nc(N3CCOCC3)n2)cc1,-7.95%
4,Cc1ccc(C)n1NC(=O)c1ccc([N+](=O)[O-])cc1,-0.24%
5,CCN(CC)c1ccc(/C=N/Nc2nc(C)cc(=O)[nH]2)cc1,-1.36%
6,Cc1csc(NC(=O)CSc2ccc(-c3ccc(F)cc3)nn2)n1,7.99%
7,O=C(NCc1cccnc1)c1nc(-c2cccs2)no1,4.89%
8,COc1ccc2c(c1)cc1n2CCN=C1NN,84.1% (active)
9,CC(=O)Nc1ccc(/C(C)=N/NC(=O)CN(c2ccccc2Br)S(C)(=O)=O)cc1,50.5% (active)
10,COCCNC(=S)N1CCC(NC(=O)C23CC4CC(CC(C4)C2)C3)CC1,73.8% (active)
11,Cc1cccn2c(=O)c3cc(C#N)c(=NC(=O)c4cccnc4)n(CC4CCCO4)c3nc12 (centres undefined),16.8%
12,CCc1ccccc1NC(=O)c1cccs1,-2.12%
13,CCN(CC)C(=O)Oc1ccc(OC(=O)N(CC)CC)cc1,-5.77%
14,CCC(C)c1ccc(NC(=S)NCc2ccccn2)cc1 (centres undefined),-0.38%
15,Cc1ccc(Nc2ccc(C(N)=O)cc2[N+](=O)[O-])cc1,-4.3%
16,CC(C)N(C(=O)Cn1cc(SCC(=O)N2CCCC2)c2ccccc21)C(C)C,-0.03%
17,Cc1ccc(C(=O)NC(=S)Nc2ccccc2C)cc1,0.17%
18,COc1ccc(OCc2n[nH]c(=S)n2N)cc1,-7.89%
19,COc1ccc(Nc2nc(Cl)nc(NCc3ccco3)n2)cc1,0.84%
20,CCc1nnc(NC(=O)CCC(=O)O)s1,-2.47%
21,C(=N/Nc1cc(N2CCOCC2)nc(N2CCOCC2)n1)/c1ccccc1,-1.17%
22,COc1ccc(C2CC(c3ccccc3)=NN2C(=O)CSc2nccc(=O)[nH]2)cc1 (centres undefined),-0.2%
23,CCOC(=O)Cc1cc(=O)[nH]c(=O)[nH]1,-1.79%
24,CC(C)(C)NC(=O)CN(C(=O)c1ccc(Cl)nc1)c1cccc2ccccc12,31.5%
25,CCOC(=O)c1sc(=S)n2c1[nH]c(=O)c1ccc(C(=O)OC)cc12,-7.11%
26,CCOC(=O)CNC(=O)N1c2ccccc2Sc2ccccc21,3.23%

row,SMILES,inhibition
1,Cc1ccc(-n2[nH]c(C)c(/C=N/NC(=O)c3cccc([N+](=O)[O-])c3)c2=O)cc1C,96.9% (active)
2,C/C(=N\NC(=O)OC(C)(C)C)c1ccc[nH]1,-3.24%
3,CCCCNC(=O)Nc1c(C)cc(SC#N)cc1C,-2.51%
4,NC(N)=N/N=C/c1ccc(OCc2ccc(Cl)cc2Cl)cc1,101% (active)
5,C=C(C)CNC(=S)N/N=C/c1ccccc1OCC(=O)O,-1.38%
6,COc1ccccc1-c1nnc(SCC(=O)Nc2ccccc2)o1,2.06%
7,O=C(Nc1ccc(N2C(=O)c3cccc4cccc(c34)C2=O)cc1)c1ccc(N2CCCCC2)c([N+](=O)[O-])c1,75% (active)
8,Cc1ccc(CC(=O)Nc2ccc(OC(F)F)c(Cl)c2)cc1C,91.2% (active)
9,CCOC(=O)CN(Cc1ccc(OC)c(OC)c1)S(=O)(=O)c1ccc(OC)cc1,0.46%
10,O=C1/C(=C/c2cccs2)CCC1C1CCCC1 (centres undefined),-9.7%
11,COc1cccc(CN(C)CC(=O)NCc2ccccc2Cl)c1OC,2.93%
12,CC(C)CCN1CCN(C/C=C/c2ccco2)CC1CCO (centres undefined),5.83%
13,COc1ccc2ccccc2c1CNc1nnnn1C,1.31%
14,CCOC(=O)COc1ccc(Cl)cc1C1NC(=O)NC(C)=C1C(C)=O (centres undefined),0.61%
15,Cc1ccc(C)c(NC(CC(=O)c2ccccc2)C(=O)OCC(=O)c2cccs2)c1 (centres undefined),17.1%
16,CCOC(=O)C1=C(CN2CCc3ccccc32)NC(=O)NC1c1cccc([N+](=O)[O-])c1 (centres undefined),82.8% (active)
17,CN(CC(=O)Nc1ccc(S(=O)(=O)N2CCCC2)cc1)Cc1ccc(Cl)c(Cl)c1,92% (active)
18,O=C(N/N=C/c1ccc2c(c1)OCO2)c1ccc(Cn2cc([N+](=O)[O-])cn2)o1,87% (active)
19,CC(=O)NCCC(=O)Nc1cc(S(=O)(=O)N2CCOCC2)ccc1N1CCOCC1,0.47%
20,Cn1c(=O)n(Cc2ccco2)c(=N)c2c3c(sc21)CCCC3,13.8%
21,Cc1ccc(S(=O)(=O)N(Cc2ccc(Cl)cc2)c2ccccc2C(=O)NCc2cccnc2)cc1,93.2% (active)
22,COc1ccc(-c2cc(C(F)(F)F)nc(SCC(=O)Nc3ccc4c(c3)OCO4)n2)cc1OC,0.67%
23,O=C(Nc1ccc(Br)cn1)c1ccc([N+](=O)[O-])o1,100% (active)
24,COc1cccc2sc(NNC(=O)c3nc4ccccc4s3)nc12,48.5%
25,COc1ccc2c(CN3CCN(S(=O)(=O)c4cccs4)CC3)cc(=O)oc2c1,2.99%
26,CNc1nc2c(C)cccn2c(=O)c1C=Nc1ccc(OC)cc1,1.72%

row,SMILES,inhibition
1,O=C(CSc1ccccc1)Nc1cc(Cl)ccc1Oc1ccccc1,14.8%
2,COc1ccc([N+](=O)[O-])cc1NC(=O)CCc1ccccc1,-3.05%
3,Cc1ccc(Oc2cnn(-c3ccccc3)c(=O)c2Br)cc1,46.6%
4,CCSC1=NCCN1S(=O)(=O)c1ccc(F)cc1,-0.73%
5,O=c1[nH]c2cccnc2n(CCNc2ncc(C(F)(F)F)cc2Cl)c1=O,-4.9%
6,COc1ccc(/C=N/NC(=O)c2ccncc2)cc1CN1CCCc2ccccc21,63.4% (active)
7,COc1cc(OC)cc(-c2nnc(SCC(=O)Nc3ccc(C(=O)O)cc3)s2)c1,-10.5%
8,Brc1ccc(C2CC(c3ccccc3)=Nc3ccccc3N2)cc1 (centres undefined),27.2%
9,CC(C)(C)NC(=O)CN1CCC(NC(=O)C23CC4CC(CC(C4)C2)C3)CC1,3.92%
10,CCCCC(=O)NNC(=S)NC(=O)C(c1ccccc1)c1ccccc1,22.8%
11,FC(F)(F)c1cccc(N/N=C/c2ccccc2)c1,-13.1%
12,Cc1ccc(C(=O)COc2cccc(NC(=O)c3ccco3)c2)cc1,64.6% (active)
13,Cc1cc(C)cc(NC(=O)Cn2cnc3c(nnn3Cc3ccc(F)cc3)c2=O)c1,-2.51%
14,Cc1[nH]c2ccccc2c1C(=O)CSCC(=O)O,13.6%
15,CCC(=O)c1ccc(OCC(O)CN2CCN(c3cccc(C(F)(F)F)c3)CC2)cc1 (centres undefined),13.7%
16,Cc1cccc(NC(=S)Nc2ccc3cn[nH]c3c2)c1,5.93%
17,O=C(Nc1ccc2cn[nH]c2c1)c1ccc(S(=O)(=O)N2CCOCC2)cc1,-3.16%
18,Cc1cc(Oc2ccc(Cl)cc2)nc(SCC(=O)c2ccccc2)n1,95.7% (active)
19,O=C(Cc1ccc([N+](=O)[O-])cc1)N/N=C/c1ccco1,2.95%
20,CCOC(=O)c1c(CN(C)C)n(-c2ccccc2)c2cc(Br)c(O)cc12,15.6%
21,Cc1ccccc1-n1c(SCC(=O)NCc2cccs2)nnc1-c1ccncc1,53% (active)
22,COc1cc(CNC2CCCC2)c(Br)cc1OCc1ccccc1,35.4%
23,Cc1ccc(-c2cc(C(F)(F)F)n3nc(C(=O)N4CCCC4)cc3n2)cc1,2.83%
24,C=CCN(CC=C)CCOc1ccccc1[N+](=O)[O-],12.2%
25,CN(C)CCn1c(=S)[nH]c2ccc(Cl)cc2c1=O,1.3%
26,C/C(=N\NC(=O)CSc1nc2ccccc2c(=O)n1-c1ccccc1C)c1cccs1,91% (active)

row,SMILES,inhibition
1,Cc1ccc(C(C[N+](=O)[O-])c2c(C)cc3ccccn23)cc1 (centres undefined),100% (active)
2,CC(=O)Cn1ncc(N2CCOCC2)c(Br)c1=O,5.25%
3,O=C(Cc1ccc(F)cc1)N1CCN=C1SCc1cccc([N+](=O)[O-])c1,46.3%
4,O=C(NCc1ccc(F)cc1)C(c1ccccc1)N(C(=O)c1csnn1)C1CC1 (centres undefined),-1.88%
5,O=C(N/N=C/c1ccccn1)c1ccc(S(=O)(=O)N2CCCCCC2)cc1,-3.79%
6,c1ccc(CN2CCC(N=C3NN=C(c4ccc5c(c4)OCCO5)CS3)CC2)cc1,75.9% (active)
7,O=[N+]([O-])c1cc(Br)c(O)c(/C=N/Nc2nc3ccccc3s2)c1,-6.02%
8,CC(CC(=O)Nc1ccccc1)n1ccnc1 (centres undefined),-7.2%
9,C=CCn1c(N)c(S(=O)(=O)c2cccs2)c2nc3ccccc3nc21,4.67%
10,COc1ccccc1C(=O)N1CC2(C)CC1CC(C)(C)C2 (centres undefined),-5.56%
11,CCn1c(-c2ccncc2)n[nH]c1=S,-0.2%
12,O=C(Nc1cccnc1)c1ccc(Cl)cc1[N+](=O)[O-],2.3%
13,O=C(CN1C(=O)NC2(CCCC2)C1=O)NCC1CCCO1 (centres undefined),-4.12%
14,O=C(CSc1ccc(-c2ccc(F)cc2)nn1)Nc1ccc2c(c1)OCCO2,-7%
15,Fc1cc(F)c2nc(Nc3nc4c(F)cccc4s3)sc2c1,64.3% (active)
16,Cc1ccc(-c2csc(NC(=O)c3cnccn3)n2)cc1C,-7.05%
17,CNC(=O)COc1ccc(S(=O)(=O)Nc2ccccc2)cc1,-0.21%
18,Cc1ccc(-c2cc(C(=O)N/N=C/C=C/c3ccco3)c3ccccc3n2)cc1C,55.7% (active)
19,Cc1cccc2cc(C#N)c(N3CCCC3)nc12,4.74%
20,NNC(=O)c1cnn(-c2ccccc2)c1C(F)(F)F,-1.35%
21,O=C(Nc1ccc2c(c1)CCC2)c1cccc(S(=O)(=O)Nc2ccccc2Cl)c1,95.5% (active)
22,O=C(CC1C(=O)NCCN1Cc1ccc(-c2ccccc2)cc1)NCc1ccncc1 (centres undefined),-2.72%
23,Cc1cc(C)n(-c2nnc(N3CCN(c4ccccc4)CC3)nn2)n1,10.3%
24,Cc1ccc(C(=O)N2CCN(C3CCCCC3)CC2)s1,-10.8%
25,COc1ccc(C(=O)OCC(=O)NCC2CCCO2)cc1[N+](=O)[O-] (centres undefined),-1.01%
26,CC(C)NC(=O)C(=O)NCCN1CCN(S(=O)(=O)c2ccc(Cl)cc2)CC1,-8.08%

# Reference: PubChem BioAssay AID1063 (University of Pittsburgh Molecular Library Screening Center, 2008)
